We go through 15 compounds from PubChem BioAssay (NCATS).

Molecules are shown by their SMILES. Records with an inconclusive call do not appear. Active and inactive are the calls of the source. Calls come from the whole dose curve; as a rule, active = well fitted curve in the direction sought with a large enough effect; inconclusive = small, poorly fitted or top-dose-only effect, or another doubt; inactive = no such curve, though single readings can be large; an effect the other way counts as inactive or inconclusive.

The nature of assay [1]: HPAF-II Cancer Cell Toxicity qHTS against the NCATS CANVASS Library (AID 1347346). Note: nearly all actives have a fitted effect of over 55% in size. In a few lines:
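Luminescence from CellTiter-Glo, added after 72 h compound exposure and a 15 min room-temperature incubation, served as the viability readout. HPAF-II cells (1000/well) received an 11-point concentration series.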
On the technique in general: Quantitative high-throughput screening tests each substance at several concentrations.

Assay [2] can be described thus: A2780 Cisplatin Sensitive Ovarian Cancer Cell Toxicity qHTS against the NCATS CANVASS Library (AID 1347353). Note: nearly all actives have a fitted effect of over 60% in size. In a few lines:
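Luminescent ATP content (ATPLite, 10 min at room temperature) served as the read-out after cells had been exposed to compounds for 72 hours at 37 °C. Dosing followed an 11-point concentration series.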

Assay [3] in a line: SDT Cancer Cell Toxicity qHTS against the NCATS CANVASS Library (AID 1347365). Note: nearly all actives have a fitted effect of over 60% in size. In a few lines:
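qHTS, SDT dog glioma line, 500 cells/well; cpds 11 pts; 72 hr, 37C, 5% CO2; CellTiterGlo ATP luminescence.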

Assay [4] can be described thus: qHTS for ATAD5 Antagonist screened against the NCATS CANVASS Library (AID 1347370). Note: nearly all actives have a fitted effect of over 65% in size. In a few lines: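 HEK293T cells with stably integrated ATAD5-luciferase reporter, 2000/well, 5 h attachment; compounds plus 10 µM 5-fluorouridine, 16 h at 37 °C. Luciferase luminescence read, with CellTiter-Fluor viability read first.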
Assay [5] in a line: qHTS for Activators of p53 Stress Response Pathway screened against the NCATS CANVASS Library (AID 1347388). In a few lines:
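p53RE-bla HCT-116 cells (4000/well) were pre-incubated for 5 h, then treated with compound (11 points) for 16 h at 37C. After 2 h with CCF4, the 460/530 nm ratio gave reporter activation; CellTiter-Glo measured viability.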

Assay [6] in a line: qHTS assay for small molecule disruptors of mitochondrial membrane potential screened against the NCATS CANVASS Library (AID 1347389). Note: nearly all actives have a fitted effect of over 60% in size. In a few lines: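 HepG2, 2,000 cells/well, attached overnight; compound 1 hr, 37C, 5% CO2; Mito-MPS dye 30 min, 37C; fluorescence 535 nm (monomer) and 590 nm (aggregate); decreased 590/535 ratio = depolarization.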
Assay [7] is described as follows: Secretion counterscreen for inhibitors of the SERCaMP assay screened against the NCATS CANVASS Library (AID 1347390).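 Note: light from luciferase secreted into medium read as a measure of general secretion.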 In a few lines: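 SH-SY5Y cells expressing constitutively secreted GLuc, 1000 cells/well, attached 4 h at 37C, then exposed to compounds (0.001 - 77 uM, 11-pnt series) for 20 h. Coelenterazine added; luminescence read to flag secretory-pathway interferers.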

Assay [8] is described as follows: Vero-766 cells viability qHTS against the NCATS CANVASS Library: Counterscreen for Zika virus inhibition assay (AID 1347394). Note: nearly all actives have a fitted effect of over 60% in size. In a few lines:
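Uninfected Vero 766 (African green monkey) cells, 1000/well, attached overnight, then exposed 72 h at 37C to compounds (11-point qHTS). Viability read by CellTiter-Glo luminescence; media-only wells served as 100% inhibition.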

A short description of assay [9]: qHTS for Hypoxia signaling pathway (HIF-1) antagonists against the NCATS CANVASS Library (AID 1347374). Note: nearly all actives have a fitted effect of over 60% in size. In a few lines:
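HRE-bla ME-180 cells in medium with 0.5% dialyzed FBS received compounds (11-point series) plus CoCl2 (60 uM addition stock) for 17 hrs at 37C. Beta-lactamase activity read with CCF4 (405 nm ex, 460/530 nm em); CellTiter-Glo viability measured in same wells.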

Assay [10] is described as follows: qHTS for Inflammasome Signaling Inhibitors: IL-1-beta AlphaLISA screen against the NCATS CANVASS Library (AID 1347379).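 For Potency: secreted IL-1B measured as AlphaLISA emission at 615 nm.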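 Note: human THP-1 cells primed with LPS then triggered with ATP.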 In a few lines:
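THP-1 cells pretreated 1 hr with compound (up to 57.5 uM final), then stimulated with LPS (250 ng/mL final) and ATP (1.25 mM final). Secreted IL-1B measured by AlphaLISA after 16 hr; glyburide as positive control.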
Potency is the fitted concentration of half-maximal effect.

In the case of `C/C=C(\C)C(=O)O[C@@H]1[C@@H](O)[C@@H]2O[C@H]3[C@H](O[C@@H](CCCCC)CCCCCCC(=O)CCC(=O)OC[C@@H](O2)[C@H]1OC(=O)/C=C/c1ccccc1)O[C@H](C)[C@H](OC(C)=O)[C@@H]3O`, the Potency in [1] was 0.133 µM (active); in assay [2] it was 0.332 µM (active); in [3] it was 0.0526 µM (active); in assay [6] it was 16.6 µM (active); in assay [7], 0.0767 µM (active). Also, the Potency result in assay [4], in [5] and in assay [8] was “inactive” each time.
In the case of `CO[C@@]12c3c(C)cc(O)c4c(=O)occ(c34)C(=O)[C@@H]1[C@]13COC(=O)c4c(O)cc(C)c(c41)C(=O)[C@H]2[C@@H]3OC(C)=O`, the Potency entry in [3], in assay [4], in assay [9], in assay [10], in assay [5] and in assay [8] was “inactive” in each case. For the same compound, in [6], the Potency was 16.6 µM (active).
For the compound `COC1C(O)C(C)OC(OC2C(Oc3cccc4c(O)c5c(=O)oc6ccc(C)c7c(=O)oc(c34)c5c67)OC(C)C(O)C2O)C1O` (stereo not given), the Potency is 3.32 µM (active) in assay [2]; 11.8 µM (active) in assay [3]; 27.3 µM (active) in [10]; 10.5 µM (active) in assay [5]; 30.5 µM (active) in [7].
Consider `CCCC[C@@H](C)/C=C1/CN2CCC[C@H]2[C@@](C)(O)[C@@H]1O`, for which the Potency result in [2], in [3], in assay [4], in assay [9], in assay [10] and in assay [5] was “inactive” each time. In addition, the Potency result in assay [6], in assay [7] and in [8] was “inactive” in each case.
For the compound `C=C(C)[C@H]1C(=O)c2c3c(cc4c5c(n1c24)[C@@]1(C)[C@@H](CC[C@H]2[C@](C)(/C=C/C=C(\C)C(=O)O)[C@@H](O)CC[C@@]21C)C5)C1=CC(C)(C)OC(C)(C)[C@H]1[C@@H]3O`, the Potency is 5.95 µM (active) in assay [1]; 3.72 µM (active) in assay [2]; 16.6 µM (active) in [4]; 6.66 µM (active) in [9]; 16.6 µM (active) in [6]; 7.41 µM (active) in assay [8]. The Potency entry in [10] is “inactive”.
As for `CCC(=O)N[C@@H](C[C@H](C)C(Cl)(Cl)Cl)C(=O)N1C(=O)C=C(OC)[C@@H]1C[C@H](C)C(Cl)Cl`, the Potency result in assay [2], in assay [3], in assay [4], in [9], in [10] and in assay [7] was “inactive” in each case.
Regarding `CC[C@@H]1CN2CCC3(Nc4cccc(OC)c4C3=O)[C@@H]2C[C@@H]1/C(=C\OC)C(=O)OC` (stereo not given in full), the Potency entry in assay [1], in assay [2], in assay [3], in assay [4], in assay [9] and in assay [10] was “inactive” each time. Also, the Potency result in [5], in assay [6], in [7] and in assay [8] was “inactive” each time.
As to `COC1=C(C2=C(OC)C(=O)c3cc4c(c(O)c3C2=O)C(=O)O[C@H](C)C4)C(=O)c2c(cc3c(c2O)C(=O)O[C@H](C)C3)C1=O`, the Potency in [2] was 5.54 µM (active). The Potency entry in [3], in assay [4] and in assay [8] was “inactive” each time.
As for `C/C=C/[C@@H]1[C@H]2C[C@@H](C)CC[C@@H]2C(C)=C[C@H]1C(=O)c1c(O)c(-c2ccc(O)cc2)c[nH]c1=O`, the Potency in assay [1] was 13.3 µM (active); in [9] it was 23.6 µM (active); in assay [6], 14.8 µM (active); in assay [8], 18.6 µM (active). Further, the Potency entry in [10] and in assay [7] was “inactive” each time.
`C/C=C1/CN2CC[C@@]34c5ccccc5N(C)[C@@H]3[C@@H]2C[C@@H]1[C@H]4C(=O)OC`: the Potency result in assay [1], in assay [2], in [9], in assay [10], in assay [5] and in [6] was “inactive” throughout. For the same compound, the Potency entry in [7] and in assay [8] was “inactive” each time.
For `CC[C@@H]1CN2CCc3c([nH]c4cccc(OC)c34)[C@@H]2C[C@@H]1/C(=C\OC)C(=O)OC`, the values for the Potency in assay [3] and in assay [6] were 16.6 µM (active) and 4.67 µM (active), respectively. Besides, the Potency entry in assay [9] and in [7] was “inactive” in each case.
Regarding `C/C=C1/CN2C3CC1C1=CCC(=O)N4c5ccccc5[C@@]3(C[C@@H]2C2=C[C@H]3C5CC6N(CC[C@@]67c6ccccc6N(C2=O)[C@@H]37)C/C5=C/C)[C@H]14` (stereo not given in full), the Potency is 18.8 µM (active) in assay [1]; 13.2 µM (active) in assay [2]; 20.9 µM (active) in assay [3]; 14.8 µM (active) in assay [4]; 21.7 µM (active) in assay [10]; 43.1 µM (active) in assay [7]. In addition, in assay [6], the Potency entry is “inactive”.
On to `C[C@]12CCC3[C@@H](CC[C@@H]4C[C@@H](O)CC[C@]34CO)[C@@]1(O)CC[C@@H]2C1=CC(=O)OC1` (stereo not given in full), for which the Potency was 2.98 µM (active) in [1]; 2.96 µM (active) in assay [2]; 1.48 µM (active) in assay [3]; 4.17 µM (active) in [4]; 0.941 µM (active) in [9]; 1.93 µM (active) in assay [10]. In addition, the Potency in assay [7] was 7.67 µM (active); in assay [8] it was 11.7 µM (active). For the same compound, the Potency result in [5] is “inactive”.
For the compound `CCCC[C@@H]1CC[C@H]2CCCC(CCCO)N12` (stereo not given in full), the Potency entry in [1], in assay [2], in assay [3], in [4], in assay [9] and in [10] was “inactive” throughout. For the same compound, the Potency result in [5], in assay [6], in assay [7] and in assay [8] was “inactive” in each case.
Turning to `O[C@H]1C=C[C@@]23CCN(Cc4cc5c(cc42)OCO5)[C@@H]3C1`, the Potency result in assay [1], in assay [2], in [3], in assay [4], in [9] and in assay [10] was “inactive” in each case. Also, the Potency entry in assay [5], in [6], in assay [7] and in assay [8] was “inactive” each time.
